# Where “and” joins values, the source holds several entries; their conditions need not be identical. Identical values can stand only once. Calls of active or inactive are those of the source.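 How the source made its calls, unless noted: active means thallium flux through the channel raised or lowered by more than 3 SD from vehicle-only wells, actives on both sides; inactive means the rest.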
# Experiments:
# [1] = system: Hepatitis C virus NS3 helicase; experiment: HCV NS3 helicase inhibitors, primary screen, biochemical, fluorescence polarization, NIH Clinical Collection (AID 743270; call rule not given here); conditions: NS3 helicase binding to Cy5-dT15 DNA, stronger effect = higher value, concentration not given here
# [2] = target: Single-stranded DNA-binding protein (Escherichia coli (strain K12)) (UniProt P0AGE0); experiment: E. coli SSB displacement from DNA, counter-screen for HCV NS3 helicase inhibitor project, biochemical, fluorescence polarization, NIH Clinical Collection (AID 743271; in the data active means inhibition above about 28%); conditions: stronger effect = higher value, concentration not given here
# [3] = fluorescence interference in NS3h assay format, artefact control for HCV NS3 helicase inhibitor project, biochemical, NIH Clinical Collection (AID 743272; call rule not given here;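 further: HCV NS3 helicase with a Cy5 labelled single stranded DNA probe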); conditions: fluorescence interference counterscreen, stronger effect = lower value
# [4] = stimulators of nuclear beta-catenin in C2C12, primary screen, imaging, WNT3A-conditioned medium, mouse C2C12, NPC library (AID 1117326; in the data active means nuclear beta-catenin stimulation mostly above about 4.2%, no sharp cut-off; inactive means mostly below about 10%); conditions: stronger effect = higher value
# [5] = stimulators of insulin release from INS-1E, primary screen, cell-based, 5 mM glucose, NPC library (AID 1117329;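 active means compound raises insulin release from rat beta cells at 5 mM glucose, no numeric limit stated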); conditions: rat INS-1E insulin secretion, at 10 µM, stronger effect = higher value
# [6] = growth inhibition of GSK3B-pretreated HCT116 cells – cell-based, CellTiter-Glo, 0.2 to 20 µM (AID 1117336;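 active means compounds lowering colon cancer cell viability after pretreatment blocking the GSK3B kinase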); conditions: HCT116 viability after GSK3B inhibitor, at 20 µM, stronger effect = higher value
# [7] = inhibition of endothelial tube formation, primary screen, imaging, VEGF stimulated, CD31 staining, tube area, NPC library (AID 1117340;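 active means compound that reduces growth-factor-driven endothelial tube area in a mixed cell culture, no cutoff stated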); conditions: VEGF-stimulated ADSC/ECFC co-culture, at 10 µM, stronger effect = higher value
# [8] = glucagon-like peptide 1 release enhancers, primary assay, NCI-H716 cell line, NPC library (AID 1117341;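 active means compound raises GLP1 secretion from the human gut endocrine cells, with no numeric limit stated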); conditions: NCI-H716 cells, at 10 µM, stronger effect = higher value
# [9] = HCT116 colon cancer cell growth inhibition, primary screen, CellTiter-Glo luminescence, NPC library (AID 1117342;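 active means compounds that lower survival of HCT116 colon cancer cells in the luminescence readout, no numeric limit stated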); conditions: at 20 µM (top of the series)
# [10] = CellTiter-Glo luminescent readout of SW480 viability loss, NPC library primary (AID 1117343;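 active means compounds that lower viability of the colon cancer cells in the luminescence readout, with no numeric limit stated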); conditions: CellTiter-Glo luminescence; at 20 µM (top of the series)
# [11] = decreased DLD-1 cellular survival, CellTiter-Glo luminescent readout, NPC compound collection, primary HTS (AID 1117346;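 active means compounds that lower survival of DLD-1 colon cancer cells in the luminescence readout, no cutoff given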); conditions: DLD-1 viability, CellTiter-Glo luminescence; at 20 µM (top of the series)
# [12] = target: 6-phosphogluconate dehydrogenase, decarboxylating (Homo sapiens) (UniProt P52209); experiment: 6PGD enzyme inhibitors, primary screen, biochemical, human, recombinant enzyme, NADPH absorbance (AID 1159550;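 active means at least 20% inhibition of 6-phosphogluconate dehydrogenase activity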); conditions: recombinant 6PGD, NADPH absorbance 341 nm; at 10 µM; stronger effect = higher value
# [13] = sensitizers of A549 cells to miR-34 induction, primary screen, imaging, A549 dox-inducible miR-34, nuclei and caspase counts (AID 1347080;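 active means compounds whose cell count with miR-34 switched on is under 0.7 times the count with it off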); conditions: A549 miR-34 inducible, Hoechst nuclei count, 48 h
# [14] = survival rescue of mitochondrial mutant cells in low glucose, primary screen, MELAS cybrids, Rieske KO mouse fibroblasts, CellTiter-Glo (AID 1508586;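 active means mean z-score across replicates of 1.96 or higher in either the MELAS or the Rieske mutant cell line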;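 further: z relative to plate mean and SD of compound and empty wells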)
# [15] = target: NAD(+) hydrolase SARM1 (Homo sapiens) (UniProt Q6SZW1); experiment: SARM1 TIR NADase inhibitors, cell lysate, NAD-Glo luminescence (AID 1508614;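 active means compound whose remaining NAD level is above about 45 nM, limit read from the data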); conditions: SAM-TIR HEK293T lysate NADase, at 1 µM, stronger effect = higher value
# [16] = target: Mitogen-activated protein kinase 7 (Homo sapiens) (UniProt Q13164); experiment: ERK5 transactivation activators in reporter cells, primary screen, cell-based, HTS (AID 1508626;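 active means luciferase signal above three times the same-plate solvent-only control wells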;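 further: luciferase driven by Gal4-ERK5 fusion binding five Gal4 sites before minimal TATA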); conditions: HeLa Gal4-ERK5 transactivation, 18 h, at 5 µM, stronger effect = higher value
# [17] = system: F380Y; experiment: modulators of BK channel variants, profiling panel, selectivity assay, cell-based, U2OS BacMam, thallium flux, beta subunits (AID 1259406); conditions: at 30 µM;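 further: initial slope of Thallos dye fluorescence rise after thallium is added; log ratio against the mean of 0.3% DMSO vehicle wells on the same plate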
# [18] = system: F380Y/beta2Delta; experiment: as above; conditions: at 30 µM
# [19] = target: Calcium-activated potassium channel subunit alpha-1 (Homo sapiens) + Leucine-rich repeat-containing protein 26 (Homo sapiens) (UniProt Q12791+Q2I0M4); experiment: as above; conditions: F380Y/Slo1WT/gamma1, at 30 µM
# [20] = differential killing of epithelial or mesenchymal cells, primary screen, imaging, PC-3E GFP, TEM4-18 mCherry, co-culture (AID 1345086;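 active means compounds killing one labelled cell type while sparing the other, by normalised counts and ratio limits, not self-fluorescent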;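 further: cells exposed to compound for 72 h before imaging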;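 on red/green cell ratio (normalised): normalised mesenchymal count divided by normalised epithelial count so high means epithelial killing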); conditions: imaging cell counts, at 1 µM
# [21] = stronger effect = lower value, cell number ratio, induced over uninduced
# [22] = measured here: relative caspase fold change +Dox/-Dox
# [23] = measured here: total cells with miR-34 induction, stronger effect = lower value
# [24] = measured here: total cells without miR-34 induction
# [25] = MELAS cybrid survival, CellTiter-Glo 48 h, stronger effect = higher value
# [26] = Rieske KO mouse fibroblast survival, CellTiter-Glo 72 h
# Chain of 6-phosphogluconate dehydrogenase, decarboxylating (Homo sapiens) (P52209 whole entry, looked up): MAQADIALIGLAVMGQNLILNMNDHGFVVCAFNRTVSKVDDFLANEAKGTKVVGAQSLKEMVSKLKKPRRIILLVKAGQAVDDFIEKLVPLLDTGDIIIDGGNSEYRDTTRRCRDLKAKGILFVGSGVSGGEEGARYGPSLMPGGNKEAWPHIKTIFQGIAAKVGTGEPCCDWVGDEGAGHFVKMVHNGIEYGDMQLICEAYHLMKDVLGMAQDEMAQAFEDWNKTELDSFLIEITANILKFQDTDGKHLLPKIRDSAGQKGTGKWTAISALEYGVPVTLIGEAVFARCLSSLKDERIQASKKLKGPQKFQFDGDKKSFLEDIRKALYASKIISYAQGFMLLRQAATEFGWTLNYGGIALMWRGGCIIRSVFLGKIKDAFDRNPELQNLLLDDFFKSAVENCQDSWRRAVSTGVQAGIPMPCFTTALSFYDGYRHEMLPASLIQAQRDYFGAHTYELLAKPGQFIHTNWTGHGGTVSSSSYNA
# Chain of NAD(+) hydrolase SARM1 (Homo sapiens) (Q6SZW1 whole entry, looked up, the tested form may be a part): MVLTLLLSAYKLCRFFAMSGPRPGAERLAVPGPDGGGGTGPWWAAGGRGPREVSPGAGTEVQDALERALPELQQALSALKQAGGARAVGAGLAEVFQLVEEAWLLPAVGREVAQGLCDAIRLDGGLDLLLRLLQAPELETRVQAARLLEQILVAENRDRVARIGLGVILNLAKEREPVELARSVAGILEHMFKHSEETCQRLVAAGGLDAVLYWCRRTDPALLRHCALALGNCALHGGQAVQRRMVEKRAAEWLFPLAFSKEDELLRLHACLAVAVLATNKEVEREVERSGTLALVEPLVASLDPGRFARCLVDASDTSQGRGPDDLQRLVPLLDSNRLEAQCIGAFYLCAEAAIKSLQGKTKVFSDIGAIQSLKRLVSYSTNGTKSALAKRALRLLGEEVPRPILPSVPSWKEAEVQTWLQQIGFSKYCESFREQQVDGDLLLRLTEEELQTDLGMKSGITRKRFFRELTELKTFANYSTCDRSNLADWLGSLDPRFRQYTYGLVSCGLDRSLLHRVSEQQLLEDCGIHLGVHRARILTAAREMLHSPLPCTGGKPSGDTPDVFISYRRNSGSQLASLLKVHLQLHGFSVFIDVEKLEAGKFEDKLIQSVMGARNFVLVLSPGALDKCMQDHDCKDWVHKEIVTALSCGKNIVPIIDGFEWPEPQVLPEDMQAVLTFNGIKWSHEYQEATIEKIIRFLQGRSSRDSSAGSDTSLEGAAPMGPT
# Chain of Calcium-activated potassium channel subunit alpha-1 (Homo sapiens) + Leucine-rich repeat-containing protein 26 (Homo sapiens) (Q2I0M4 whole entry, looked up, one chain of several): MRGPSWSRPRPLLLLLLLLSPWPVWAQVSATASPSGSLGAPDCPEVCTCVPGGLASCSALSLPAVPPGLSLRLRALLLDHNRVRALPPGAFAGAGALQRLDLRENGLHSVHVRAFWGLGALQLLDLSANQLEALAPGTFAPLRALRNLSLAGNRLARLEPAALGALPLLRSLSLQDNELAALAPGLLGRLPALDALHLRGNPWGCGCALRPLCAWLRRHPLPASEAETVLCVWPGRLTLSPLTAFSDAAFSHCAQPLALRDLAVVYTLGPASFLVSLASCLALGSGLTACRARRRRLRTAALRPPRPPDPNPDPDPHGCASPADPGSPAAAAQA
# Chain of Mitogen-activated protein kinase 7 (Homo sapiens) (Q13164 whole entry, looked up, the tested form may be a part): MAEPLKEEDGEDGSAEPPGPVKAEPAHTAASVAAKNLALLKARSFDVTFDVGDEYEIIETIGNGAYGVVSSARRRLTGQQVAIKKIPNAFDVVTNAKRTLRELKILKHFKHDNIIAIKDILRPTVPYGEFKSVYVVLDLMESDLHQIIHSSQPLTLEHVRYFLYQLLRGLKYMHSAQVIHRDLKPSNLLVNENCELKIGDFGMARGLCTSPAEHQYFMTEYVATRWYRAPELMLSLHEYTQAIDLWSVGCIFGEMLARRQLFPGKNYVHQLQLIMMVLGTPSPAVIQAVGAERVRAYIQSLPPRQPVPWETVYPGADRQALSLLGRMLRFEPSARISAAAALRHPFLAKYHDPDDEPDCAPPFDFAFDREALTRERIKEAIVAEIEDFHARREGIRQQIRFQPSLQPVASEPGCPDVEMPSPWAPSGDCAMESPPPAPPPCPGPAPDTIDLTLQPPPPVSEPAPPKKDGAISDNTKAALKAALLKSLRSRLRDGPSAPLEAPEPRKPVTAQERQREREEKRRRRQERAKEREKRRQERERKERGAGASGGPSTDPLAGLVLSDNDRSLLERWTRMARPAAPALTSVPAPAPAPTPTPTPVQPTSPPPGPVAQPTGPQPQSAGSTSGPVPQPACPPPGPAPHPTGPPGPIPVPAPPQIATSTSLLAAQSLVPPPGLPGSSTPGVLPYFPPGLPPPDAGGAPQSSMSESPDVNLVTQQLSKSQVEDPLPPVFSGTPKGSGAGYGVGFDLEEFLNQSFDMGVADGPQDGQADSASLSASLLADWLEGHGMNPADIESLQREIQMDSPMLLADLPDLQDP
compound,measurement,setting,value
C[C@]12CCC(=O)C=C1CC[C@@H]1[C@@H]2C(=O)C[C@@]2(C)[C@H]1CC[C@]2(O)C(=O)CO,inhibition,[1],-1.97% (inactive)
same,inhibition,[2],2.76% (inactive)
same,fluorescence ratio,[3],0.97 (inactive)
same,nuclear beta-catenin stimulation,[4]; at 10 µM,-0.9% (inactive)
same,nuclear beta-catenin stimulation,"[4]; stimulation, at 2 µM",1.3%
same,insulin secretion stimulation,[5],-3.1% (inactive)
same,viability decrease,[6],-9.9% (inactive)
same,tube area decrease,[7],4.3% (inactive)
same,GLP1 secretion stimulation,[8],-2.4% (inactive)
same,inhibition of viability,[9],4.4% (inactive)
same,viability decrease (inhibition),[10],6.5% (inactive)
same,viability decrease (inhibition),[11],-2.6% (inactive)
same,inhibition,[12],4.09% (inactive)
same,fold change,[13]; [21],0.98 (inactive) and 0.917 (inactive)
same,fold change,[13]; [22],2.11 and 1.06
same,cell count,[13]; [23],8700 and 9320
same,cell count,[13]; [24],8880 and 10200
same,z-score,[14]; [25],1.14 (inactive)
same,z-score,[14]; [26],-0.104
same,remaining NAD,[15],10 nM (inactive)
same,luciferase signal,[16],36 AU (inactive)
same,log fold change Tl+ flux,[17],0.0198 (inactive)
same,log fold change Tl+ flux,[18],0.0238 (inactive)
same,log fold change Tl+ flux,[19],0.0148 (inactive)
OCCN1C[C@H](O)[C@@H](O)[C@H](O)[C@H]1CO,inhibition,[1],-1.98% (inactive)
same,inhibition,[2],-4.72% (inactive)
same,fluorescence ratio,[3],0.93 (inactive)
same,nuclear beta-catenin stimulation,[4]; at 10 µM,-2.3% (inactive)
same,nuclear beta-catenin stimulation,"[4]; stimulation, at 2 µM",-1%
same,insulin secretion stimulation,[5],5.4% (inactive)
same,viability decrease,[6],-1.6% (inactive)
same,tube area decrease,[7],0.1% (inactive)
same,GLP1 secretion stimulation,[8],-1.4% (inactive)
same,inhibition of viability,[9],0.6% (inactive)
same,viability decrease (inhibition),[10],-1.7% (inactive)
same,viability decrease (inhibition),[11],0.1% (inactive)
same,inhibition,[12],6.33% (inactive)
same,z-score,[14]; [25],0.074 (inactive)
same,z-score,[14]; [26],0.78
same,remaining NAD,[15],10 nM (inactive)
same,luciferase signal,[16],80 AU (inactive)
same,log fold change Tl+ flux,[17],-0.0502 (inactive)
same,log fold change Tl+ flux,[18],-0.0041 (inactive)
same,log fold change Tl+ flux,[19],-0.0394 (inactive)
O[C@@H](c1cc(C(F)(F)F)nc2c(C(F)(F)F)cccc12)[C@H]1CCCCN1,inhibition,[1],-7.73% (inactive)
same,inhibition,[2],-2% (inactive)
same,fluorescence ratio,[3],0.96 (inactive)
same,nuclear beta-catenin stimulation,[4]; at 10 µM,45% (active)
same,nuclear beta-catenin stimulation,"[4]; stimulation, at 2 µM",3.3%
same,insulin secretion stimulation,[5],6.3% (inactive)
same,viability decrease,[6],99.1% (active)
same,tube area decrease,[7],108% (active)
same,GLP1 secretion stimulation,[8],-1.8% (inactive)
same,inhibition of viability,[9],99% (active)
same,viability decrease (inhibition),[10],102% (active)
same,viability decrease (inhibition),[11],101% (active)
same,inhibition,[12],5.27% (inactive)
same,fold change,[13]; [21],1.59 (inactive)
same,fold change,[13]; [22],0.276
same,cell count,[13]; [23],950
same,cell count,[13]; [24],597
same,remaining NAD,[15],10 nM (inactive)
same,luciferase signal,[16],64 AU (inactive)
same,log fold change Tl+ flux,[17],0.333 (active)
same,log fold change Tl+ flux,[18],0.541 (active)
same,log fold change Tl+ flux,[19],0.167 (active)
C[C@]12CCC(=O)C=C1CC[C@@H]1[C@@H]2[C@@H](O)C[C@@]2(C)[C@H]1CC[C@]2(O)C(=O)CO,inhibition,[1],0.45% (inactive)
same,inhibition,[2],5.62% (inactive)
same,fluorescence ratio,[3],0.93 (inactive)
same,nuclear beta-catenin stimulation,[4]; at 10 µM,-0.3% (inactive)
same,nuclear beta-catenin stimulation,"[4]; stimulation, at 2 µM",0.1%
same,insulin secretion stimulation,[5],1.1% (inactive)
same,viability decrease,[6],-18.7% (inactive)
same,tube area decrease,[7],9.1% (inactive)
same,GLP1 secretion stimulation,[8],1.8% (inactive)
same,inhibition of viability,[9],-13.9% (inactive)
same,viability decrease (inhibition),[10],14.7% (inactive)
same,viability decrease (inhibition),[11],-6.7% (inactive)
same,inhibition,[12],-14.6% (inactive)
same,z-score,[14]; [25],-0.02 (inactive) and 0.332 (inactive)
same,z-score,[14]; [26],-0.00651 and 1.17
same,remaining NAD,[15],10 nM (inactive)
same,luciferase signal,[16],124 AU (inactive)
same,log fold change Tl+ flux,[17],0.0399 (inactive)
same,log fold change Tl+ flux,[18],0.0274 (inactive)
same,log fold change Tl+ flux,[19],-0.00874 (inactive)
c1ccc(-c2ccc(C(c3ccccc3)n3ccnc3)cc2)cc1 (stereo not given),inhibition,[1],12.3% (inactive)
same,inhibition,[2],8.37% (inactive)
same,fluorescence ratio,[3],1.04 (inactive)
same,nuclear beta-catenin stimulation,[4]; at 10 µM,-0.1% (inactive)
same,nuclear beta-catenin stimulation,"[4]; stimulation, at 2 µM",0.5%
same,insulin secretion stimulation,[5],0.3% (inactive)
same,viability decrease,[6],99.7% (active)
same,tube area decrease,[7],23.9% (inactive)
same,GLP1 secretion stimulation,[8],8.2% (inactive)
same,inhibition of viability,[9],101% (active)
same,viability decrease (inhibition),[10],141% (active)
same,viability decrease (inhibition),[11],104% (active)
same,inhibition,[12],12.4% (inactive)
same,red/green cell ratio (normalised),"[20]; actives lie on both sides, counts scaled to control wells, 1 = unselective",1.06 (inactive)
same,normalised cell number,[20]; measured here: epithelial PC-3E GFP cell survival,0.98
same,normalised cell number,[20]; measured here: mesenchymal TEM4-18 mCherry cell survival,1.04
same,z-score,[14]; [25],-0.456 (inactive) and -0.0732 (inactive) and 0.0643 (inactive)
same,z-score,[14]; [26],-0.196 and 0.568 and 0.472
same,remaining NAD,[15],10 nM (inactive)
same,luciferase signal,[16],56 AU (inactive)
same,log fold change Tl+ flux,[17],-0.00418 (inactive)
same,log fold change Tl+ flux,[18],0.0145 (inactive)
same,log fold change Tl+ flux,[19],0.0139 (inactive)
Cc1ccc(O)c([C@H](CCN(C(C)C)C(C)C)c2ccccc2)c1,inhibition,[1],-4.36% (inactive)
same,inhibition,[2],1.44% (inactive)
same,fluorescence ratio,[3],0.97 (inactive)
same,nuclear beta-catenin stimulation,[4]; at 10 µM,0.8% (inactive)
same,nuclear beta-catenin stimulation,"[4]; stimulation, at 2 µM",3.5%
same,insulin secretion stimulation,[5],30.8% (active)
same,viability decrease,[6],35.6% (inactive)
same,tube area decrease,[7],-14% (inactive)
same,GLP1 secretion stimulation,[8],8.3% (inactive)
same,inhibition of viability,[9],44.4% (inactive)
same,viability decrease (inhibition),[10],69.7% (active)
same,viability decrease (inhibition),[11],-2.4% (inactive)
same,inhibition,[12],-2.71% (inactive)
same,z-score,[14]; [25],-0.175 (inactive)
same,z-score,[14]; [26],0.484
same,luciferase signal,[16],64 AU (inactive)
same,log fold change Tl+ flux,[17],0.149 (active)
same,log fold change Tl+ flux,[18],0.0454 (inactive)
same,log fold change Tl+ flux,[19],0.0595 (inactive)
C[C@@H]1O[C@@H](OC[C@H]2O[C@@H](Oc3c(-c4ccc(O)c(O)c4)oc4cc(O)cc(O)c4c3=O)[C@H](O)[C@@H](O)[C@@H]2O)[C@H](O)[C@H](O)[C@H]1O,inhibition,[1],5.94% (inactive)
same,inhibition,[2],11.4% (inactive)
same,fluorescence ratio,[3],1.02 (inactive)
same,nuclear beta-catenin stimulation,[4]; at 10 µM,0% (inactive)
same,nuclear beta-catenin stimulation,"[4]; stimulation, at 2 µM",1.9%
same,insulin secretion stimulation,[5],0.6% (inactive)
same,viability decrease,[6],56% (active)
same,tube area decrease,[7],4.5% (inactive)
same,GLP1 secretion stimulation,[8],-1.2% (inactive)
same,inhibition of viability,[9],70.9% (active)
same,viability decrease (inhibition),[10],59.4% (active)
same,viability decrease (inhibition),[11],44.7% (inactive)
same,inhibition,[12],4.58% (inactive)
same,remaining NAD,[15],10 nM (inactive)
same,log fold change Tl+ flux,[17],-0.0319 (inactive)
same,log fold change Tl+ flux,[18],0.0273 (inactive)
same,log fold change Tl+ flux,[19],-0.026 (inactive)

# Reference: PubChem BioAssay
